Laboratory results taken from PubChem BioAssay.
Activity calls are given as the source filed them.

Experiments:
[1] = small molecules captured by biotinylated probe aFSTL3 – biochemical, small-molecule microarray, fluorescence 635/667, stem cell growth factor project, primary screen (AID 1064); settings: higher = more signal;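 note: measures binding of the biotinylated anti-FSTL3 antibody to printed compounds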
[2] = binders from COS7 lysate, DM2A8 probe, primary screen, torsin A project, cell lysate, small-molecule microarray, fluorescence 635/667 (AID 1065); settings: higher = more signal, COS7 lysate expressing mutant human TOR1A
[3] = small molecules captured by biotinylated probe aFGF2 – biochemical, small-molecule microarray, fluorescence 635/667, stem cell growth factor project, primary screen (AID 1067); settings: higher = more signal;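 note: measures binding of biotinylated aFGF2 protein to printed compounds on slides; z-score merges feature fluorescence and signal-to-noise across triplicate slides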
[4] = small molecules captured by biotinylated probe aFGF10 – biochemical, small-molecule microarray, fluorescence 635/667, stem cell growth factor project, primary screen (AID 1071); settings: higher = more signal;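 note: score merges 667 nm spot intensity and signal to noise from triplicate slides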
[5] = target: Neurogenic locus notch homolog protein 2 (Homo sapiens) (UniProt Q04721); assay: small molecules binding Notch2 protein – biochemical, small-molecule microarray, 635 nm fluorescence, stem cell growth factors, primary screen (AID 1073); settings: higher = more signal
[6] = target: Pro-neuregulin-1, membrane-bound isoform (Homo sapiens) (UniProt Q02297); assay: small molecules binding neuregulin-1 protein – biochemical, small-molecule microarray, fluorescence 635/667, psychiatric disease protein project, primary screen (AID 1075); settings: NRG1 binding, 635 nm fluorescence, higher = more signal;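 note: score combines 667 nm spot fluorescence with signal to noise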
[7] = test system: Neuregulin-1 EGF-like domain; assay: small molecules binding NRG1 EGF domain – biochemical, small-molecule microarray, 635 nm fluorescence, primary screen (AID 1081); settings: higher = more signal;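 note: binding of the protein to compounds printed on small-molecule microarray slides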
[8] = FRG1 expression reporter modulators in myotubes – cell-based, C2C12 myotubes, firefly/Renilla luciferase, luminescence, FRG1 inhibition for FSHD, primary screen (AID 1084); settings: FRG1 promoter luciferase, higher = more signal, called active from +8 up or from −8 down
[9] = small molecules captured by biotinylated probe aFST – biochemical, small-molecule microarray, fluorescence 635/667, stem cell growth factor project, primary screen (AID 1086); settings: higher = more signal;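 note: score merges 667 nm fluorescence with signal-to-noise of each printed compound spot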
[10] = binders of probe aHhip on microarray, primary screen, stem cell growth factor project, biochemical, small-molecule microarray, fluorescence 635/667 (AID 1087); settings: higher = more signal;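 note: score merges spot fluorescence at 667nm with spot signal to noise ratio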

Chain of Pro-neuregulin-1, membrane-bound isoform (Homo sapiens) (Q02297 whole entry, looked up, the tested form may be a part, canonical isoform): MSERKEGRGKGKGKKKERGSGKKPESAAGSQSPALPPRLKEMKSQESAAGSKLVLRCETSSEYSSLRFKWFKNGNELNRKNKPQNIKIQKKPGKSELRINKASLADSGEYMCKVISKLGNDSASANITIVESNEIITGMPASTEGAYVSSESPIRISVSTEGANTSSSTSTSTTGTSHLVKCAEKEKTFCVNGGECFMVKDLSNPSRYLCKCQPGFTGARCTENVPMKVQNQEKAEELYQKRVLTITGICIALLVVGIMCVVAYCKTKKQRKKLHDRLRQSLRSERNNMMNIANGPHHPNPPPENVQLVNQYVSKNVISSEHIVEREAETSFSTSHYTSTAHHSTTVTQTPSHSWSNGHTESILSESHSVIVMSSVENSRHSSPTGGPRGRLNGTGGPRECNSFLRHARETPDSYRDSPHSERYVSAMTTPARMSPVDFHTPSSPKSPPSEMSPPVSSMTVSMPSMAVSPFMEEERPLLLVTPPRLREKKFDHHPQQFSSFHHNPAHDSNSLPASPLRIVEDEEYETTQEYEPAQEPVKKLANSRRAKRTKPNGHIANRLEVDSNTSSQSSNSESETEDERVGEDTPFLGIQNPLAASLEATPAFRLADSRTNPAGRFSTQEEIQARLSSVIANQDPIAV
Chain of Neurogenic locus notch homolog protein 2 (Homo sapiens) (Q04721 whole entry, looked up, canonical isoform): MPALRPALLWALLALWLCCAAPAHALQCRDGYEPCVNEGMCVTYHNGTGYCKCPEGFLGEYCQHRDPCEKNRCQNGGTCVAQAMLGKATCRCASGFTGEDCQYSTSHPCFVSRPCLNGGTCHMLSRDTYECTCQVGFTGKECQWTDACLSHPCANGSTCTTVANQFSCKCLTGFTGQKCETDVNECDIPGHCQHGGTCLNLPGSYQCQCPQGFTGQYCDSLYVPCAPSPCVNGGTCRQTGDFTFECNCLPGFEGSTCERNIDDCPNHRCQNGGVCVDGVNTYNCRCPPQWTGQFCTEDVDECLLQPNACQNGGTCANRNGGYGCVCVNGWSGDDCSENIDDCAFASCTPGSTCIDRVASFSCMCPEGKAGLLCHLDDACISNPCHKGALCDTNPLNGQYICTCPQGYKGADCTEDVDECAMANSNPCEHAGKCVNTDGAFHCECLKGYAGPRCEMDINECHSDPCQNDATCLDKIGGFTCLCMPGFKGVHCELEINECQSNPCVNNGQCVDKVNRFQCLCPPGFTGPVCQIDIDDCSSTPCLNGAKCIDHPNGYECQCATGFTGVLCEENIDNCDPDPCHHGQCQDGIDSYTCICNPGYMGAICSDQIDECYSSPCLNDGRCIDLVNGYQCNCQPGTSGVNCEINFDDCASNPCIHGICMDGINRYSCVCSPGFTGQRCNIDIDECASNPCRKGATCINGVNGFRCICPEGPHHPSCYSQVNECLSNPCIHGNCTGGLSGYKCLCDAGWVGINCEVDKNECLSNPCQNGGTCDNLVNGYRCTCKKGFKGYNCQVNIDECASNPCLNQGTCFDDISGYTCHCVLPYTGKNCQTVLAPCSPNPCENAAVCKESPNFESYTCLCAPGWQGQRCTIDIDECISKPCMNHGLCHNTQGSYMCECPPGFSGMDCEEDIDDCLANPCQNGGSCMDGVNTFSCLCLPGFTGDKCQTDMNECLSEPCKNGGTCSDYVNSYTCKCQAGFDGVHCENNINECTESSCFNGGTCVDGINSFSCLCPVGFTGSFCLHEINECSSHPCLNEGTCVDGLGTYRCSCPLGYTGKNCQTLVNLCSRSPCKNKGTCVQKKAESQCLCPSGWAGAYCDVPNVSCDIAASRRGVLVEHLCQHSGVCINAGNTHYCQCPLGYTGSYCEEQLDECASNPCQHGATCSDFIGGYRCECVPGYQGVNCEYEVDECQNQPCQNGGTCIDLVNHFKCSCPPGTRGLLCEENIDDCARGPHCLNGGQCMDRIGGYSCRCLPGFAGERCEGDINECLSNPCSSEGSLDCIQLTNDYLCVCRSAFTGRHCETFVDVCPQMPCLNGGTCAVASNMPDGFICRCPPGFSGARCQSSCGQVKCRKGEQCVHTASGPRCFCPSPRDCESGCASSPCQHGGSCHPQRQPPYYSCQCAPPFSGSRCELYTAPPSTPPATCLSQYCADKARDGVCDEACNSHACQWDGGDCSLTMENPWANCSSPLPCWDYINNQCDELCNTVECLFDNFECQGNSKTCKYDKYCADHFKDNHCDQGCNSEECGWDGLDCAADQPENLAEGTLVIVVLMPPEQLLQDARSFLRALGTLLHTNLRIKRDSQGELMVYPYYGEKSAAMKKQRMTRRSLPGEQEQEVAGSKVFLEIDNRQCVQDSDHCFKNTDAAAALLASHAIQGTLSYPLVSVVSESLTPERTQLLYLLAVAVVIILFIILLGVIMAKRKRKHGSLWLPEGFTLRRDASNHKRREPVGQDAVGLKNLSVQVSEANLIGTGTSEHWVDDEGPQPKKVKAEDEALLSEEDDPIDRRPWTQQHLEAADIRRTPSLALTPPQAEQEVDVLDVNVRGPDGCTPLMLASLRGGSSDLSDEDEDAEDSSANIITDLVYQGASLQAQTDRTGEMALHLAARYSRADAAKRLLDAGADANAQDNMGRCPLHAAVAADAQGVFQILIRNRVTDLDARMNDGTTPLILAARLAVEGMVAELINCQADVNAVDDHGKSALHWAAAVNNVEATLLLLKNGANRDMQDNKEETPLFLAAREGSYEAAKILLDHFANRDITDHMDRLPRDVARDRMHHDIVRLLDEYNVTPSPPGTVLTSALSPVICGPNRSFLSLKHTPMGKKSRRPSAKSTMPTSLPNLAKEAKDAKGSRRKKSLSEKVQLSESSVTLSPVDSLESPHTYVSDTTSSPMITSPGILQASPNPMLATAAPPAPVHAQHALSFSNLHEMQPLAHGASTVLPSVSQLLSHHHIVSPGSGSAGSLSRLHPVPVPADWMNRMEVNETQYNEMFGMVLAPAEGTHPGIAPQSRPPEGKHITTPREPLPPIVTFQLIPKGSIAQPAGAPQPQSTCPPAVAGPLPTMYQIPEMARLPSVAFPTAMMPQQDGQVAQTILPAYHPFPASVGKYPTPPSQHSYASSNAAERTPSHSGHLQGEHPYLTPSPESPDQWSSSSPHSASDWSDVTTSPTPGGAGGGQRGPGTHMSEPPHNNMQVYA

| SMILES | composite z-score [1] | composite z-score [2] | composite z-score [3] | composite z-score [4] | composite z-score [5] | composite z-score [6] | composite z-score [7] | z-score [8] | composite z-score [9] | composite z-score [10] |
| --- | --- | --- | --- | --- | --- | --- | --- | --- | --- | --- |
| CN(C)CCCC[C@@H]1NC(=O)[C@@H]2C[C@H](C(=O)NCCCCCCN)[C@H](c3cccc(OCCO)c3)N2C1=O | 1.58 | 2.15 | 0.044 | 0.973 | 1.57 | 2.24 | 1.42 | 0.0194 (inactive) | 0.88 | -0.103 |
| [N-]=[N+]=Nc1ccccc1[C@H]1OC(c2ccc(OCCCO)cc2)=N[C@@]1(CCS(=O)(=O)c1ccccc1)C(=O)NCC(O)CO (stereo not given in full) | 0.408 | 0.652 | 0.0367 | 0.543 | 1.35 | 1.75 | 1.3 | 5.85 (inactive) | 1.1 | -0.283 |
| C=CCOC(=O)[C@@H]1[C@H]2C(=O)O[C@H](c3ccccc3)[C@H](c3ccccc3)N2[C@H](c2ccc(OCCOC(=O)[C@H]3C[C@H]4C(=O)N5CCC[C@H]5C(=O)N4[C@H]3c3ccc(O)cc3)cc2)[C@@]12C(=O)Nc1ccc(I)cc12 | -0.493 | 0.942 | -0.0958 | 0.59 | 0.929 | 0.782 | 1.24 | -0.627 (inactive) | -0.0364 | -0.34 |
| COc1cc2c(cc1OC)CN(C(=O)[C@H]1[C@@H]3C(=O)O[C@@H](c4ccccc4)[C@@H](c4ccccc4)N3[C@@H](c3ccc(O)cc3)[C@]13C(=O)Nc1ccc(C#CCCO)cc13)CC2 | 0.0257 | 0.322 | -0.0659 | 0.519 | 0.0774 | 1.63 | 1.28 | -0.845 (inactive) | -0.0227 | -0.125 |
| COc1ccc(C#Cc2ccc3c(c2)[C@]2(C(=O)N3)[C@H](c3ccccc3OCCO)N3[C@H](c4ccccc4)[C@H](c4ccccc4)OC(=O)[C@H]3[C@@H]2C(=O)Nc2nc3ccccc3s2)cc1 | -0.541 | -0.0327 | -0.0232 | 0.615 | 1.18 | 0.65 | 1.17 | 2.1 (inactive) | 0.362 | -0.0618 |
| C[C@@]1([C@@H](NC(=O)c2ccc(-c3ccccc3)cc2)c2ccc(Cl)cc2)C[C@H]1C1CCCCC1 | 0.512 | 0.903 | 0.276 | 0.473 | 1.43 | 1.86 | 0.883 | -0.203 (inactive) | 0.893 | 0.133 |
| CCCC[C@@H]1C[C@H]1[C@@H](NC(=O)c1ccco1)c1ccc(-c2ccccc2)cc1 | -0.207 | -0.194 | -0.176 | 0.203 | 0.571 | -0.343 | 1.02 | 1.85 (inactive) | 0.425 | 0.0922 |
| COC(=O)[C@@]1(CCC(=O)OC(C)(C)C)N=C(c2ccc(OCCCO)cc2)O[C@H]1c1ccccc1N=[N+]=[N-] | 0.165 | -0.15 | -0.0354 | -0.312 | -0.0015 | 1.26 | 1.06 | 3.09 (inactive) | -0.161 | 0.119 |
| C[C@H]1NC(=O)[C@@]23C(=O)N[C@@H](Cc4ccccc4)C2[C@H](C)[C@@]2(C)O[C@H]2C3/C=C/C/C=C\CNC(=O)[C@@H]2CCCN2C1=O (stereo not given in full) | -0.468 | -0.454 | 0.0653 | 0.479 | 0.521 | 0.425 | 0.909 | 0.182 (inactive) | 0.145 | -0.132 |
| O=C1N(Cc2ccccc2)c2ccccc2[C@@H]2OC(c3ccc(OCCCO)cc3)=N[C@]12CCS(=O)(=O)c1ccccc1 | 0.625 | 0.206 | 0.0111 | -0.23 | 0.888 | 1.03 | 1.28 | -2.27 (inactive) | 1.15 | -0.253 |
| CCC[C@@H]1C[C@@]1(CCC)[C@@H](NS(=O)(=O)c1cccc2cccnc12)c1ccc(Cl)cc1 | 0.561 | -0.754 | 0.0367 | 0.0835 | 0.763 | 0.858 | 0.917 | -3.58 (inactive) | 0.855 | -0.0729 |
| CCCC[C@H]1OB(O)C[C@H]2C1=C(COC)C[C@H]1C(=O)N(C)C(=O)[C@H]12 | -0.441 | 0.49 | -0.144 | 0.18 | 0.364 | -0.149 | 0.6 | 0.0329 (inactive) | 0.106 | -0.15 |
| COc1ccc(C(O)C2C=CC3C(=O)N(Cc4ccccc4)C(=O)C3N2n2cnnc2)cc1OCc1ccccc1 (stereo not given) | -0.0405 | -0.209 | -0.0996 | 0.193 | -0.0176 | 0.834 | 0.613 | 0.364 (inactive) | 0.777 | -0.0296 |
| C=C[C@H](CO)NS(=O)(=O)c1ccc(Br)cc1 | -0.42 | 0.213 | -0.116 | 0.243 | 0.315 | 0.456 | 0.827 | 0.297 (inactive) | 0.447 | 0.257 |
| CC(C)N1C(=O)[C@@]2(Cc3ccccc31)c1ccccc1C(=O)N(Cc1ccccc1Cl)[C@H]2c1ccc(CO)cc1 | -0.0423 | -0.149 | -0.177 | -0.272 | -0.791 | -0.371 | 0.0118 | -0.426 (inactive) | -0.377 | -0.319 |
| NC(=O)NCC#Cc1ccc2c(c1)[C@]1(C(=O)N2)[C@H](c2ccccc2OCCO)N2[C@H](c3ccccc3)[C@H](c3ccccc3)OC(=O)[C@H]2[C@@H]1C(=O)Nc1nc2ccccc2s1 | -0.108 | -0.354 | -0.016 | 0.268 | 0.295 | 0.756 | 0.176 | 0.169 (inactive) | 0.617 | -0.0296 |
